For assay [1], the target named is rat Glutamate, NMDA Agonist Site (GluNMDA), Grin1 (gene 24408) (UniProt P35439). The assay is described as follows: NVS_LGIC_rGluNMDA_Agonist: NovaScreen (NVS) Ligand-Gated Ion Channel Assay for rat Glutamate, NMDA Agonist Site (GluNMDA) (AID 2283327). The essentials: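 Rat forebrain membranes, radioligand binding in the agonist-site protocol; 1 h after dosing; filter-based scintillation counting. Single-concentration duplicate screen at 25 uM, then concentration-response up to 50 uM for actives; gain-of-signal vs DMSO.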

Assay [2] has as its target rat Thyrotropin Releasing Hormone Receptor (TRH), Trhr (gene 25570) (UniProt Q01717). The assay is described as follows: NVS_GPCR_rTRH: NovaScreen (NVS) G Protein-Coupled Receptor Assay for rat Thyrotropin Releasing Hormone Receptor (TRH) (AID 2283329).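 Also: hit means lower bound tracer signal versus DMSO baseline.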 The essentials:
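Rat forebrain membranes; radioligand displacement at TRH receptor by filter-based scintillation counting, read 4 h after dosing. Duplicate single-point screen at 25 uM, actives rerun in concentration series; loss of signal relative to DMSO.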

Assay [3] addresses human Androgen Receptor (AR), AR (gene 367) (UniProt P10275). The experiment in a line: NVS_NR_hAR: NovaScreen (NVS) Nuclear Receptor Binding Assay for human Androgen Receptor (AR) (AID 2283332). The essentials:
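Actives from a duplicate 25 uM single-point screen went on to concentration series. Read-out after 20 h was scintillation counting of displaced radioligand in LnCAP extract, with DMSO as baseline.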

Assay [4] has as its target rat Glutamate, MK-801 Agonist Site (GluNMDA_MK801), Grin1 (gene 24408) (UniProt P35439). The experiment in a line: NVS_LGIC_rGluNMDA_MK801_Agonist: NovaScreen (NVS) Ligand-Gated Ion Channel Assay for rat Glutamate, MK-801 Agonist Site (GluNMDA_MK801) (AID 2283340). The essentials:
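Radioligand binding at MK-801 site in rat forebrain membranes, 1.5 h incubation, filter-based scintillation counting. Initially 25 uM in duplicate; actives then run in concentration-response up to 50 uM, fitted for gain of signal versus DMSO.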

Assay [5] addresses rat Glycine Receptor, Strychnine-sensitive (GlyRStrySens), Glra1 (gene 25674) (UniProt P07727). The experiment in a line: NVS_LGIC_rGlyRStrySens: NovaScreen (NVS) Ligand-Gated Ion Channel Assay for rat Glycine Receptor, Strychnine-sensitive (GlyRStrySens) (AID 2283341). An outline of the steps:
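Radioligand displacement on rat spinal cord membranes, 1 hr, filter scintillation read-out. Single-concentration duplicate screen at 25 uM; chemicals meeting threshold (e.g., 30% inhibition) rerun in concentration-response up to 50 uM. Loss of binding fitted versus DMSO.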

By AC50 is commonly meant the concentration at which the activity in the assay is half-maximal.

Structures are written as SMILES. Results filed as inconclusive are left out. Activity calls are given as the source filed them. The calls were made as follows: active = hit-call score of the fitted dose curve at least 0.9, where 1 is the maximum; inconclusive = response in the unintended direction; inactive = score below 0.9.

Sequence of rat Thyrotropin Releasing Hormone Receptor (TRH), Trhr (gene 25570) (Q01717 whole entry, looked up): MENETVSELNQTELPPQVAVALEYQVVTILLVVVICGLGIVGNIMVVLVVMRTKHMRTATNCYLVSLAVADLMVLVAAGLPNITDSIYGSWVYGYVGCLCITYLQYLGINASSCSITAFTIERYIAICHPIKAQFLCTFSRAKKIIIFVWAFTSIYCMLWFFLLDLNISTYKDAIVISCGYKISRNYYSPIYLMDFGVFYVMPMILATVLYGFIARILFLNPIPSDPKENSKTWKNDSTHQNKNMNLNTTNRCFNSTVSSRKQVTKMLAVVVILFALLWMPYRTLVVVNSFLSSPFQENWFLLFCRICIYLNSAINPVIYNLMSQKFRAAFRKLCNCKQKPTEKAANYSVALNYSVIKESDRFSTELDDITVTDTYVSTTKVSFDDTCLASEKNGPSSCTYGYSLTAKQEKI
Sequence of rat Glycine Receptor, Strychnine-sensitive (GlyRStrySens), Glra1 (gene 25674) (P07727 whole entry, looked up): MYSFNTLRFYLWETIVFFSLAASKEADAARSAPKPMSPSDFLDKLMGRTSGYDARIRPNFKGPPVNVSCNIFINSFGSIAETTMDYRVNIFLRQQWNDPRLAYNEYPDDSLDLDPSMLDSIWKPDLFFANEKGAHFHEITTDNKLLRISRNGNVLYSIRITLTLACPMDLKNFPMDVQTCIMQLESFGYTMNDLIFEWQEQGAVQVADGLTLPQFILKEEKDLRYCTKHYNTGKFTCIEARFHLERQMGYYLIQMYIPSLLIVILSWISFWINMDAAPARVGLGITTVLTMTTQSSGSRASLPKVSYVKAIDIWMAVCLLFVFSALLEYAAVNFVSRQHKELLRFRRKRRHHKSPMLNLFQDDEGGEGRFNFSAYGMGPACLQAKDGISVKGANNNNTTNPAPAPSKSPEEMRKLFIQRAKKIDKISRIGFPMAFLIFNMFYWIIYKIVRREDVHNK
Sequence of human Androgen Receptor (AR), AR (gene 367) (P10275 whole entry, looked up): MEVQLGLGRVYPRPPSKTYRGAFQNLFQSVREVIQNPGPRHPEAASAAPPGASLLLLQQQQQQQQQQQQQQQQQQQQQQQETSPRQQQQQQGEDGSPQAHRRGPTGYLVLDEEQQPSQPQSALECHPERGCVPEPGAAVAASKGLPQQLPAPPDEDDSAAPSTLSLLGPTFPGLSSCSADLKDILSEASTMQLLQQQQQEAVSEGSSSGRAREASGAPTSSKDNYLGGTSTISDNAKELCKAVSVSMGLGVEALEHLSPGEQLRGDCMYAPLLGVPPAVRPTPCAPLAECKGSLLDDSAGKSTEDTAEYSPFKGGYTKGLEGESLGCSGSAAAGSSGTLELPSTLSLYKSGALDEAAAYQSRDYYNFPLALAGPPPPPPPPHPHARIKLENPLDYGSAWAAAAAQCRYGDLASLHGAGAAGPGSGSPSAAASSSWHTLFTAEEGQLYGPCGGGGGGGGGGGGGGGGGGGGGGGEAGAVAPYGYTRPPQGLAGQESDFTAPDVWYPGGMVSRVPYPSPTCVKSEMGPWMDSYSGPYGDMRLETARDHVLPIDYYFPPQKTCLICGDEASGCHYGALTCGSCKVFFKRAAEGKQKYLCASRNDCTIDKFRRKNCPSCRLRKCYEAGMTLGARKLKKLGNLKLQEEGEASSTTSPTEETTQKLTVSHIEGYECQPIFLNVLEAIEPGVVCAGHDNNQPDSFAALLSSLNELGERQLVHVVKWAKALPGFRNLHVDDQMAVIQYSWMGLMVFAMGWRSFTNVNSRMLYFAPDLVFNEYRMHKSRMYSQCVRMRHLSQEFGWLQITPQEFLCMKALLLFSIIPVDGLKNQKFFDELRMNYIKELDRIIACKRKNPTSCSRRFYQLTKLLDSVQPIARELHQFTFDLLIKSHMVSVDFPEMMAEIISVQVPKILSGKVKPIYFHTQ

As for `CCn1nc(C)c2c1C(=O)NCC(c1ccc(O)cc1)=N2`, in assay [1], the compound was called inactive. For `CCCCCCCCCC`, the call in assay [1] was inactive. For the compound `OCC(CO)(CO)CO`, the call in assay [2] was inactive. `C=CCc1cc(S(=O)(=O)c2ccc(O)c(CC=C)c2)ccc1O`: the AC50 in assay [3] is 6.16 µM (active). With `c1ccc(C(O[C@@H]2CCCN(CCc3ccc4c(c3)OCO4)C2)c2ccccc2)cc1`, the compound was called inactive in assay [4]. Take `CCCCCCCC1CCC(=O)O1` (stereo unspecified): the outcome in assay [5] was inactive.

The record behind these values is PubChem BioAssay (EPA / NIEHS).
